Inconclusive results are not listed. Activity calls are given as the source filed them. Unless noted, calls follow the shape of the dose curve; as a rule, active = well fitted curve in the direction sought with a large enough effect; inconclusive = small, poorly fitted or top-dose-only effect, or another doubt; inactive = no such curve, though single readings can be large; an effect the other way counts as inactive or inconclusive.
Experiments:
[1] = biological target: Glucocorticoid receptor (Homo sapiens) (UniProt P04150); assay: GR-GFP Redistribution (AID 450;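 active = compounds whose dose series gives a full or clear partial fitted curve of increased nuclear translocation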; also: potency is read from the fitted curve at half-maximal effect)
[2] = biological target: Glucocorticoid receptor (Homo sapiens) (UniProt P04150); assay: GR-EFC Redistribution (AID 451; calls by dose curve; also: potency is read from the fitted curve at half-maximal effect); settings: CHO-K1 GR-EFC translocation, beta-gal luminescence, 2 h
Summary of the method: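 CHO-K1 cells expressing nuclear EA and GR-ED fragments of b-gal; compounds titrated up to 46 uM final, 2 h at 37 C. GR nuclear translocation read as complemented b-gal luminescence after 1 h RT detection.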

[3] = biological target: Mitogen-activated protein kinase 10 (Mus musculus) (UniProt Q61831); assay: JNK3 AlphaScreen Assay (AID 530; active = well fitted curve in either direction with a large enough effect, not every such curve was filed as active;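 also: kinase came from lysate of stimulated human HepG2 cells; signal reports phosphorylation of biotinylated GST-cJun 1-79 at Ser73 with 10 µM ATP; % is scaled to controls: 0 for no effect and ±100 for the full control effect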)
Summary of the method: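 Activity was read by AlphaScreen after JNK3-containing HepG2 lysate (cytokine pre-activated) phosphorylated biotinylated GST-cJun with 10 uM ATP at room temperature. Phospho-Ser73 cJun antibody with Protein-A acceptor beads provided detection.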

[4] = biological target: 3',5'-cyclic-AMP phosphodiesterase 4B (Homo sapiens) (UniProt Q07343); assay: qHTS Assay for Inhibitors of PDE-IV (AID 607; active = well fitted activation curve with a large enough effect in the main read-out, with a control signal flat, not every such curve was filed as active; also: % of control where 0% means no effect)
Summary of the method: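 The readout is membrane depolarisation from a cAMP-sensing CNG channel, detected with a potential dye at ex 535/em 590. Cells were HEK293-derived (endogenous PDE-IV) at 1000 cells/well, titrated up to 22.9 uM final.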

[5] = biological target: Cytochrome P450 3A4 (Homo sapiens) (UniProt P08684); assay: qHTS Assay for Activators of Cytochrome P450 3A4 (AID 885); also: nearly all actives have a fitted effect of over 65% in size
Summary of the method: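 Activators are scored by enhanced luminescence from CYP3A4 conversion of luciferin-PPXE (25uM, equal to KM) to luciferin, after 60 min at RT with an NADPH-regenerating system.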

[6] = biological target: ATP-dependent 6-phosphofructokinase (Trypanosoma brucei brucei) (UniProt O15648); assay: qHTS Assay to Find Inhibitors of T. brucei phosphofructokinase: hit validation (AID 492961);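 also: luminescence reports ADP formed as PFK phosphorylates fructose-6-phosphate with ATP; % is scaled to controls: 0 for no effect and ±100 for the full control effect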
Summary of the method: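 Compounds titrated; %activity normalized to 0x and 1x enzyme controls, curve-fitted. Readout: ADP-Glo luminescence after 45 min room-temperature reaction of 1.25 nM PFK, 0.1 mM ATP, 0.5 mM F6P, pH 8.0.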

[7] = biological target: Ubiquitin carboxyl-terminal hydrolase 1 (Homo sapiens) (UniProt O94782); assay: Inhibitors of USP1/UAF1: Pilot qHTS (AID 504865);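 also: rhodamine fluorescence freed from ubiquitin-rhodamine substrate followed over time; top concentration of the series differs between compounds; % is scaled to controls: 0 for no effect and ±100 for the full control effect; nearly all actives have a fitted effect of over 35% in size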
Summary of the method: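 USP1/UAF1 complex (1nM) preincubated with compound 15 min at room temperature, then Ub-Rho substrate (150nM final) added. Fluorescence read kinetically at 480/540 nm, 6 reads every 60 seconds. Buffer: 50mM HEPES pH 7.8, 0.5mM EDTA, 0.1 mg/ml BSA, 1mM TCEP, 0.01% Tween-20.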

[8] = biological target: Luciferin 4-monooxygenase (Photinus pyralis) (UniProt P08659); assay: Biochemical firefly luciferase enzyme assay for NPC (AID 624030);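 also: purified P. pyralis luciferase at 10 nM with luciferin and ATP substrate; 0% = DMSO and -100% = full luciferase inhibition by PTC124 control; nearly all actives have a fitted effect of over 70% in size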
Summary of the method: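 Purified P. pyralis luciferase at 10 nM in 50 mM Tris Acetate (final), luminescence read within 5 minutes of enzyme addition to compounds. Activity normalised to PTC124 versus DMSO; concentration-response curves classed by r2, magnitude and activity.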

[9] = S16 Schwann cell viability assay (CellTiter-Glo assay) (AID 624031);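 also: native untransfected S16 rat Schwann cells; cellular ATP luminescence as a viability measure; plate controls were DMSO-treated cells for no effect and cell-free wells for full effect; nearly all actives have a fitted effect of over 70% in size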
Summary of the method: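 Cells were seeded at 500-750 per well in phenol red-free DMEM with 10% FBS and left overnight. Compounds or DMSO were pinned in, incubation ran 24 h at 37 °C/5% CO2, then CellTiter-Glo reagent was added and luminescence measured.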

[10] = S16 Schwann cell PMP22 intronic element beta-lactamase assay (AID 624044; calls by dose curve;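 also: 0% = DMSO and -100% = potassium clavulanate positive control; nearly all actives have a fitted effect of over 15% in size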); settings: S16 rat Schwann cells, PMP22 element beta-lactamase FRET, 24 h; ratio activity, negative = inhibition: at 38.3 µM (top of the series)
Summary of the method: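 Beta-lactamase reporter under a PMP22 intronic regulatory element in stable S16 rat Schwann cells; 24 h compound exposure. 460 nm blue signal normalized between DMSO (0%) and potassium clavulanate, with 535 nm FRET tracking viability; curves classed by r2 and response.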

[11] = qHTS profiling for inhibitors of Plasmodium falciparum proliferation (AID 504749);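 also: 0% = DMSO vehicle and full inhibition = artemisinin control; nearly all actives have a fitted effect of over 60% in size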; settings: P. falciparum in erythrocytes, SYBR Green DNA, 72 h, at 12.8 µM (top of the series)
Summary of the method: (§1)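 Each compound contacts P. falciparum-infected red blood cells for 72 h at 37 C; lysis buffer (Tris, EDTA, saponin, Triton X, SYBR Green I) is added and fluorescence measured next morning; values normalized to controls.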

3D7 = assay: as above; settings: P. falciparum in erythrocytes, SYBR Green DNA, 72 h; series mostly up to 28.7 µM
Summary of the method: as §1

7G8 = assay: as above; settings: P. falciparum in erythrocytes, SYBR Green DNA, 72 h; series mostly up to 28.7 µM
Summary of the method: as §1

AA1029 = assay: as above; settings: P. falciparum in erythrocytes, SYBR Green DNA, 72 h; series mostly up to 28.7 µM
Summary of the method: as §1

AS120 = assay: as above; settings: P. falciparum in erythrocytes, SYBR Green DNA, 72 h; series mostly up to 28.7 µM
Summary of the method: as §1

ATS189 = assay: as above; settings: P. falciparum in erythrocytes, SYBR Green DNA, 72 h; series mostly up to 28.7 µM
Summary of the method: as §1

ATS95 = assay: as above; settings: P. falciparum in erythrocytes, SYBR Green DNA, 72 h; series mostly up to 28.7 µM
Summary of the method: as §1

C2A = assay: as above; settings: P. falciparum in erythrocytes, SYBR Green DNA, 72 h; series mostly up to 28.7 µM
Summary of the method: as §1

CP185 = assay: as above; settings: P. falciparum in erythrocytes, SYBR Green DNA, 72 h; series mostly up to 28.7 µM
Summary of the method: as §1

CP191 = assay: as above; settings: P. falciparum in erythrocytes, SYBR Green DNA, 72 h; series mostly up to 28.7 µM
Summary of the method: as §1

CP192 = assay: as above; settings: P. falciparum in erythrocytes, SYBR Green DNA, 72 h; series mostly up to 28.7 µM
Summary of the method: as §1

CP194 = assay: as above; settings: P. falciparum in erythrocytes, SYBR Green DNA, 72 h; series mostly up to 28.7 µM
Summary of the method: as §1

CP201 = assay: as above; settings: P. falciparum in erythrocytes, SYBR Green DNA, 72 h; series mostly up to 28.7 µM
Summary of the method: as §1

CP203 = assay: as above; settings: P. falciparum in erythrocytes, SYBR Green DNA, 72 h; series mostly up to 28.7 µM
Summary of the method: as §1

CP211 = assay: as above; settings: P. falciparum in erythrocytes, SYBR Green DNA, 72 h; series mostly up to 28.7 µM
Summary of the method: as §1

CP217 = assay: as above; settings: P. falciparum in erythrocytes, SYBR Green DNA, 72 h; series mostly up to 28.7 µM
Summary of the method: as §1

CP237 = assay: as above; settings: P. falciparum in erythrocytes, SYBR Green DNA, 72 h; series mostly up to 28.7 µM
Summary of the method: as §1

CP238 = assay: as above; settings: P. falciparum in erythrocytes, SYBR Green DNA, 72 h; series mostly up to 28.7 µM
Summary of the method: as §1

CP247 = assay: as above; settings: P. falciparum in erythrocytes, SYBR Green DNA, 72 h; series mostly up to 28.7 µM
Summary of the method: as §1

CP250 = assay: as above; settings: P. falciparum in erythrocytes, SYBR Green DNA, 72 h; series mostly up to 28.7 µM
Summary of the method: as §1

CP252 = assay: as above; settings: P. falciparum in erythrocytes, SYBR Green DNA, 72 h; series mostly up to 28.7 µM
Summary of the method: as §1

CP256 = assay: as above; settings: P. falciparum in erythrocytes, SYBR Green DNA, 72 h; series mostly up to 28.7 µM
Summary of the method: as §1

CP260 = assay: as above; settings: P. falciparum in erythrocytes, SYBR Green DNA, 72 h; series mostly up to 28.7 µM
Summary of the method: as §1

Chain of Glucocorticoid receptor (Homo sapiens) (P04150 whole entry, looked up, the tested form may be a part): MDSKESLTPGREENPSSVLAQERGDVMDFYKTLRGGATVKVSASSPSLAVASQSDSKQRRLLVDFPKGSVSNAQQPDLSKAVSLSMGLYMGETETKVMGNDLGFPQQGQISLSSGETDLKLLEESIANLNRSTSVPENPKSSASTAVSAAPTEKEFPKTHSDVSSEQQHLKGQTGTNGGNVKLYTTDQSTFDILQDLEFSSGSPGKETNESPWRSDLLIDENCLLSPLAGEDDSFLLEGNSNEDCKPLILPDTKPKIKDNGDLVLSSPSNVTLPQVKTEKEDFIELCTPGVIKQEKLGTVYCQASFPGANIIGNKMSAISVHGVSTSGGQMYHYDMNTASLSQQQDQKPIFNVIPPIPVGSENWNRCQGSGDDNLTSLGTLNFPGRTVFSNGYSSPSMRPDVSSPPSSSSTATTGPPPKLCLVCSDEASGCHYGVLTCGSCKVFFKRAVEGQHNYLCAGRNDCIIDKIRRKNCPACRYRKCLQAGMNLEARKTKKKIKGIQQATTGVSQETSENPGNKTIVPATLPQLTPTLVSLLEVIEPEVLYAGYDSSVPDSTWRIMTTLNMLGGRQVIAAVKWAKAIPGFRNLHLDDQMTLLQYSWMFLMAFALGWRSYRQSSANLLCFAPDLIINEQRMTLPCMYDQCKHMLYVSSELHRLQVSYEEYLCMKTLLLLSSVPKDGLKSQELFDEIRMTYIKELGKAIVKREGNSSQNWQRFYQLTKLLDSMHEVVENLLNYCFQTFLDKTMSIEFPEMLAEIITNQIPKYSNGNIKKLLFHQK
Chain of ATP-dependent 6-phosphofructokinase (Trypanosoma brucei brucei) (O15648 whole entry, looked up): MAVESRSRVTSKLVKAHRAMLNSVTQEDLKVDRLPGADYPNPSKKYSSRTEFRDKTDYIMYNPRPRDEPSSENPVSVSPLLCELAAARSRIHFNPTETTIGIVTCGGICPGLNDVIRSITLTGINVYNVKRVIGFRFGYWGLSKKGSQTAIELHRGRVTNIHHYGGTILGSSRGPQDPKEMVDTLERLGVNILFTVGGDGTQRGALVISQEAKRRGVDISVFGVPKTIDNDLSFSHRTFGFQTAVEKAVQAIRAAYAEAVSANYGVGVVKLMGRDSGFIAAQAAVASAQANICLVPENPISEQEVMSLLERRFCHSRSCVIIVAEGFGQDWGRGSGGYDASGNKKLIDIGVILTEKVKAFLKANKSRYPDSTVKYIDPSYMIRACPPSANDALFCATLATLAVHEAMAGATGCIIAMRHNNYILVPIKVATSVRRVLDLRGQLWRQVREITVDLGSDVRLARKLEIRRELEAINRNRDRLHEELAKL
Chain of 3',5'-cyclic-AMP phosphodiesterase 4B (Homo sapiens) (Q07343 whole entry, looked up): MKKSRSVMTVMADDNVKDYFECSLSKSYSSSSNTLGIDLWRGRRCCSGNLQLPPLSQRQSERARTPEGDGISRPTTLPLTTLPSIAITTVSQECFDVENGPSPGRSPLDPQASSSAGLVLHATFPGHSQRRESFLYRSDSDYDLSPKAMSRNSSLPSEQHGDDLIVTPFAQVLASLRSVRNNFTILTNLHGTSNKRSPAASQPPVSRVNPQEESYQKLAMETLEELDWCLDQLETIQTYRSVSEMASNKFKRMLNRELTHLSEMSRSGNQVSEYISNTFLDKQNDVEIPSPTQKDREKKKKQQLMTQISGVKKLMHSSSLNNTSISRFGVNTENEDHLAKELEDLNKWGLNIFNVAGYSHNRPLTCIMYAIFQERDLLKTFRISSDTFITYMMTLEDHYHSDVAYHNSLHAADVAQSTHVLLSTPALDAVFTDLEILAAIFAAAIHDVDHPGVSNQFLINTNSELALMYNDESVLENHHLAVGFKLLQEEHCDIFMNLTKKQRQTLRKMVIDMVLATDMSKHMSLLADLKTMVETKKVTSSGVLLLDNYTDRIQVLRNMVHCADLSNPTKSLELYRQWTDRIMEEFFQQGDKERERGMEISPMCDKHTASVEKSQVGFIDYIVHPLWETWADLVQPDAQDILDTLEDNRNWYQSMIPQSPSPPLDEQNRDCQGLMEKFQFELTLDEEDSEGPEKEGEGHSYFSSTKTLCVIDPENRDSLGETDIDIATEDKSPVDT
Chain of Cytochrome P450 3A4 (Homo sapiens) (P08684 whole entry, looked up): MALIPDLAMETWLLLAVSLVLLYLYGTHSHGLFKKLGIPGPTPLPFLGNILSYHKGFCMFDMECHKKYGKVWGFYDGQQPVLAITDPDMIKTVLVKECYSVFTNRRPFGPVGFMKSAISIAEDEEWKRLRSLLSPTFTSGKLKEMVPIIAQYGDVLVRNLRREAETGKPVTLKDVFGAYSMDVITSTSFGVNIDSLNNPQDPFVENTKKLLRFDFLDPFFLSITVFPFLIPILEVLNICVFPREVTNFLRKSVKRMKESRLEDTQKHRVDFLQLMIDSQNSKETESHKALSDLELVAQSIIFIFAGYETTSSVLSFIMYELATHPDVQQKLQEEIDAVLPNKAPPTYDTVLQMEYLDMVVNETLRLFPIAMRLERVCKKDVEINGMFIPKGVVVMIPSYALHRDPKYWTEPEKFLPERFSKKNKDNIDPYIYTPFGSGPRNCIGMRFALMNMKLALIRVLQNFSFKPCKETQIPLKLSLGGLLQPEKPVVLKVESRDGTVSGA
Chain of Luciferin 4-monooxygenase (Photinus pyralis) (P08659 whole entry, looked up): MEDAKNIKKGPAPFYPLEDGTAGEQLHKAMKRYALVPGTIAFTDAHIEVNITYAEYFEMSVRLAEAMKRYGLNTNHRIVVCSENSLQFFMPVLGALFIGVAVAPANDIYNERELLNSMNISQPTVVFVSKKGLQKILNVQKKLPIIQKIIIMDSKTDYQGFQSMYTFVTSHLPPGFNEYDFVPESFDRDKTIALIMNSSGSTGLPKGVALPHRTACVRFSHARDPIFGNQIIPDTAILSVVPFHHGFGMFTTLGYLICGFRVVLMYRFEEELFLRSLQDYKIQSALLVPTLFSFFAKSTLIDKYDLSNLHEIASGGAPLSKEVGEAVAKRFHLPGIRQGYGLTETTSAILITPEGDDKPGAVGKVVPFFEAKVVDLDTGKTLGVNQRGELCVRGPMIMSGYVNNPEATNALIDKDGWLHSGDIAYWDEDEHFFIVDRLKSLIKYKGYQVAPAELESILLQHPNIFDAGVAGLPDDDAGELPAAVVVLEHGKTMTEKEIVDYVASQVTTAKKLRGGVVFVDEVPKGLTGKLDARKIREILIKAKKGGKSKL
Chain of Ubiquitin carboxyl-terminal hydrolase 1 (Homo sapiens) (O94782 whole entry, looked up): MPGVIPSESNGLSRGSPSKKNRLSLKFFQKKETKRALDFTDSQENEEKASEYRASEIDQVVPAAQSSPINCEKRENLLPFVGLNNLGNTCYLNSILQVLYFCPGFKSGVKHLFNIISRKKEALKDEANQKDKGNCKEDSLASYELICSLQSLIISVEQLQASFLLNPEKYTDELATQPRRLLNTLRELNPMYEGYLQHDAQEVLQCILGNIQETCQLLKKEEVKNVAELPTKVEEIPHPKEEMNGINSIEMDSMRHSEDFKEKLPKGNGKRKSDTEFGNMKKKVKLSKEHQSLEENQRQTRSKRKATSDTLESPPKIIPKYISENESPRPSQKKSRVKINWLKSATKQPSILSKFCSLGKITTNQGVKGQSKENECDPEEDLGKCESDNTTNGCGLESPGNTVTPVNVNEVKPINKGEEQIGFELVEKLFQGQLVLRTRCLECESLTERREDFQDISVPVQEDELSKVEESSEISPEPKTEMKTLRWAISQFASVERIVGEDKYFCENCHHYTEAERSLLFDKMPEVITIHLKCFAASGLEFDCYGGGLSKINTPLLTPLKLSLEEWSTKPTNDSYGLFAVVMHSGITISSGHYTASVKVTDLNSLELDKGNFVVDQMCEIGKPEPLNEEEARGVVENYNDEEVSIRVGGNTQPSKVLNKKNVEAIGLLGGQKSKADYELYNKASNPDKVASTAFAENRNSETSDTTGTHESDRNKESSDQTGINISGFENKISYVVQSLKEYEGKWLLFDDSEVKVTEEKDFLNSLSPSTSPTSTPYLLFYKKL

CCCC[C@H]1C(=O)N(c2ccccc2)N(c2ccc(O)cc2)C1=O
inactive: Potency [1] > 20.6 µM | Potency [2] > 20.6 µM | Potency [3] | Potency [4] | Potency [5] | Potency [6] | Potency [7] | Potency [8] | Potency [9] | Potency [10] | activity, negative = inhibition ([11]; parasite line A) -7.31% | activity, negative = inhibition ([11]; parasite line B) 3.99% | Potency (3D7) | Potency (7G8) | Potency (AA1029) | Potency (AS120) | Potency (ATS189) | Potency (ATS95) | Potency (C2A) | Potency (CP185) | Potency (CP191) | Potency (CP192) | Potency (CP194) | Potency (CP201) | Potency (CP203) | Potency (CP211) | Potency (CP217) | Potency (CP237) | Potency (CP238) | Potency (CP247) | Potency (CP250) | Potency (CP252) | Potency (CP256) | Potency (CP260)

Reference: PubChem BioAssay (NCATS)
